Screens deposited in PubChem by National Center for Advancing Translational Sciences (NCATS).
Sm TGR block = inhibitors of Schistosoma mansoni thioredoxin glutathione reductase; Q962Y6; purified TGR, DTNB reduction, TNB absorbance 405 nm; Potency, µM (series often up to 114 µM), without a hit: top-dose activity change, negative = inhibition, usual class: inhibitors; hit rate 3% among 360,000; AID 485364; note: potency is the fitted concentration of half-maximal effect; nearly all actives have a fitted effect of over 60% in size
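First, TGR (20 nM dispensed) and NADPH were mixed with compound. Second, a 15 min room-temperature incubation followed. Third, further NADPH and then DTNB were added to start the reaction. Finally, TNB absorbance was monitored kinetically.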
FMDV inh = blocks foot and mouth disease virus; FMDV antiviral cell-based qHTS; Potency, µM (titrated, usually from 57.9 µM), for the others: top-dose activity change, negative = inhibition, hits mostly inhibitors; hit rate 1.2% among 410,000; calls by dose curve; tested in HEK293T cells; note: read-out not given here; potency is the fitted concentration of half-maximal effect; nearly all actives have a fitted effect of over 45% in size
HCV inh = HCV inhibition; Huh7.5.1 HCVcc-Cre infection, luciferase reporter, 44 h; Potency, µM (doses to about 41.8 µM), inactives show at the top dose activity change, negative = inhibition, most hits filed as inhibitors; hit rate 3.4% among 340,000; note: potency is the fitted concentration of half-maximal effect
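Cells (1,000/well) were plated 4 h before compound, then infected with HCVcc-Cre virus (~0.5 moi). After 44 h further culture, infection was read as luciferase luminescence following a 15 min substrate incubation at room temperature.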
VACV mCherry inh = inhibitors of vaccinia virus infection (mCherry reporter signal) | Vaccinia virus mCherry reporter infection, fluorescence | Potency, µM (doses to about 36.5 µM), for inactives: at the highest dose activity change, negative = inhibition, usual class: inhibitors | hit rate 0.63% among 310,000 | AID 720579; calls by dose curve; tested in A549 cells; note: potency is the fitted concentration of half-maximal effect; nearly all actives have a fitted effect of over 35% in size
HCMV antiviral = blocks human cytomegalovirus replication; HFF cells, HCMV-luciferase reporter, 72 h; active compounds read low; activity change, negative = inhibition, % at 57.5 µM; hit rate 4.5% among 410,000; in the data active = activity change below about -60%; inconclusive = no clear call, values can overlap the other calls; inactive = above about -39%
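Two compound doses tested in HFFs infected with HCMV-luciferase, MOI 1 PFU/cell, 72 h at 37C. Lysate luminescence read with OneGlo; data normalized against buffer-only and 10uM Salinomycin inhibitor controls.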
Vaccinia Venus = vaccinia inhibition (Venus reporter). Potency, µM (series often up to 36.5 µM), for the others: at the highest dose activity change, negative = inhibition, usual class: inhibitors. Vaccinia virus Venus reporter expression, fluorescence. hit rate 0.46% among 330,000; calls by dose curve; tested in A549 cells; note: potency is the fitted concentration of half-maximal effect; nearly all actives have a fitted effect of over 30% in size
The depositor's hits bear a star; i = inactive; ? = inconclusive; · = not tested or not shown. Rows were chosen to be rich in hits. Some 9.3% of all compounds tested hit in one or more screens of this group. Unless noted, calls come from the whole dose curve; as a rule, active = well fitted curve in the direction sought with a large enough effect; inconclusive = small, poorly fitted or top-dose-only effect, or another doubt; inactive = no such curve, though single readings can be large; an effect the other way counts as inactive or inconclusive. % is set by controls: 0 for no effect and ±100 for the full control effect.

SMILES	Sm TGR block	FMDV inh	HCV inh	VACV mCherry inh	HCMV antiviral	Vaccinia Venus
O=C1OC(=O)c2c(Br)c(Br)c(Br)c(Br)c21	-27%	0%	?	i	24	-8%
COc1ccccc1NC(=O)Cn1c(C)cc(=O)c2cccc(OC)c21	-4%	7.1µM*	?	?	-10	?
N#CCCSc1nc(N2CCOCC2)c2c(c1C#N)CCCC2	10%	?	?	·	-34	·
COc1ccccc1N1CCN(C(=O)c2ccc3c(c2)CCN3S(=O)(=O)c2ccccc2)CC1	-10%	?	13µM*	-22%	?	-10%
N=c1c[n+](CC23CC4CC(CC(C4)C2)C3)[n-]o1	20%	-12%	6%	·	-75*	-11%
Cc1nn(-c2ccccc2)c(Cl)c1CN(C(=O)CCl)c1cccc2ccccc12	?	28µM*	?	-26%	-99*	?
Cc1ccc(S(=O)(=O)N2CCOCC2)cc1C(=O)NC1CCSc2ccccc21 (stereo not given)	-2%	-16%	-3%	·	29	·
COC(OC)c1ccnc(-c2ccc(OC(C)=O)cc2)n1	0%	11%	14%	i	-83*	-7%
O=C(O[C@@H]1OC2COC(=O)c3cc(O)c(O)c(O)c3-c3c(cc(O)c(O)c3O)C(=O)O[C@@H]([C@H]1O)[C@@H]2O)c1cc(O)c(O)c(O)c1	28µM*	-16%	?	-4%	·	-7%
COc1ccc(-n2cnc3ccccc32)cc1	-15%	·	-18%	-18%	-74*	0%
CC(C)CNC(=O)c1c(N)n(Cc2ccco2)c2nc3ccccc3nc12	32µM*	0%	?	?	16	-13%
O=C(C1=C[C@H](c2ccc3c(c2)OCO3)C[C@H](OCCCCO)O1)N1CCN(Cc2ccc3c(c2)OCO3)CC1	0%	0%	-26%	?	22	-19%
COc1cc(/C=C/C=C2/CC/C(=C/C=C/c3ccc(O)c(OC)c3)C2=O)ccc1O	·	?	?	i	-99*	56%
CC(C)CNC(=O)c1c(N)n(Cc2ccc3c(c2)OCO3)c2nc3ccccc3nc12	2%	-17%	15%	·	-80*	·
O=C1NC(NS(=O)(=O)c2ccccc2)(C(F)(F)F)C(=O)N1Cc1cccnc1 (stereo not given)	3%	-5%	17%	·	-11	·
Cc1ccc(NC(=O)c2cnn(-c3ccccc3)c2C)cc1C	-11%	-41%	?	-10%	-61*	-19%
COc1ccc(NC(=O)Cc2ccc(C)cc2)cc1S(=O)(=O)N1CCCCC1	-5%	23%	?	·	-25	·
Nc1cc(N)[nH]c(=S)n1	·	·	·	29%	·	-13%
Cc1ccc(Cl)c(NC(=O)CN2C(=O)C(C)N(c3ccc(F)cc3)C2=O)c1Cl (stereo not given)	·	-22%	·	-2%	-24	-20%
COc1ccc(CNC(=O)c2cccc3c(-c4cccc(C(N)=O)c4)coc23)cc1OC	·	7.9µM*	·	-4%	-94*	-30%
COc1ccc(CN(CC(=O)NCc2ccco2)C(=O)CNS(=O)(=O)c2ccc(C)cc2)cc1	-5%	18%	15%	-9%	-14	-2%
Cc1ccc(NC(=O)N2CCN(c3cc(-c4noc(C)n4)ccc3C)CC2)c(C)c1	10%	-2%	·	1%	8	-5%
COc1ccc(NC(=O)C2=CC(c3ccc(C)cc3)=NS(=O)(=O)N2C)cc1OC	0%	?	?	i	-62*	-11%
CNc1ccccc(C(=O)/C=C/c2ccccc2OC)c1=O	2.8µM*	?	?	-24%	39	?
CCc1cccc(C)c1NC(=S)N(CCOC)C(C)c1ccco1 (stereo not given)	10%	1%	-13%	-23%	-66*	-8%
SMILES	Sm TGR block	FMDV inh	HCV inh	VACV mCherry inh	HCMV antiviral	Vaccinia Venus
O=C(CSc1ccc(-c2ccco2)nn1)NCc1ccc(Cl)cc1	16µM*	-12%	8%	i	8	-8%
COc1cccc2c(=O)cc(C)n(CC(=O)Nc3ccc(C)c(C)c3)c12	-11%	?	5µM*	·	-17	?
Brc1ccc(C2=NC(Cc3ccccc3)CO2)cc1 (stereo not given)	2%	69%	?	-23%	5	-11%
O=C(Nc1ccc2c(c1)OCO2)C1CC(c2ccccc2O)=NO1 (stereo not given)	10%	9%	1%	-5%	33	-4%
Cc1cccc(C)c1OCc1cc(=O)n2c(-c3ccccc3)csc2n1	-3%	?	·	-9%	-17	-5%
CCOC(=O)N1CCC(NC(=O)C2CCCN(Cc3nc(-c4cccc(Cl)c4)oc3C)C2)CC1 (stereo not given)	-6%	14µM*	5.6µM*	?	-67*	?
CCOC(=O)C1CCN(C(c2ccc(C)cc2)c2c(O)cc(C)n(CCOC)c2=O)CC1 (stereo not given)	7.9µM*	-21%	·	i	9	-4%
Cc1ccc(NC(=O)c2oc3ccc(S(=O)(=O)N4CCCCC4)cc3c2C)cc1C	11%	?	·	-25%	13	-17%
O=c1cc(COc2ccc(Cl)cc2Cl)nc2scc(-c3ccccc3)n12	-11%	-13%	·	-7%	-20	-7%
COc1ccccc1N1CCN(C(=O)c2cc3c(=O)n(Cc4ccco4)ccc3nc2C)CC1	14µM*	-5%	·	-2%	-28	-4%
O=C(c1ccccc1)c1ccc(OCC(O)CN2CCCCC2)cc1 (stereo not given)	-7%	-15%	?	-13%	40	-6%
COc1cccc(NC(=O)CSc2nnc3c(n2)[nH]c2ccc(C)cc23)c1	5%	-17%	-19%	-11%	-3	-2%
COC(=O)C1=C(c2c(C)noc2C)C[C@@H]2CC[C@H]1N2C(=O)NCC1CC1	-20%	3%	12%	i	3	-16%
Cc1cccc2nc(=S)n(C(=O)c3ccco3)n12	22µM*	102%	17%	-4%	60	-5%
CCOc1cc(C2C(C(=O)Nc3ccccc3)=C(C)Nc3ncnn32)cc(Br)c1O (stereo not given)	45µM*	-4%	·	-4%	-6	-1%
CC(C)(C)n1nnnc1C(c1ccncc1)N1CCN(c2ccc(O)cc2)CC1 (stereo not given)	37%	·	12%	i	-11	2%
CCCCNC(=S)Nc1ccc([N+](=O)[O-])cc1	?	17%	?	?	-75*	?
Cc1ccc(NC(=O)COc2ccccc2C=O)cc1Cl	11%	-16%	-17%	i	137	-21%
CCOCCCNC(=O)C(c1ccc(OC)cc1)N(Cc1cccs1)C(=O)CNC(C)=O (stereo not given)	4%	8%	6%	-11%	-4	-12%
Cc1ccc(C)c(-n2c3nc(=O)[nH]c(=O)c-3cc3cc([N+](=O)[O-])ccc32)c1	-7%	28µM*	-23%	-21%	?	-8%
c1ccc(N2CCN(c3ncnc4c3nc3n4CCCC3)CC2)cc1	4%	14µM*	·	-29%	-68*	?
